Screening results as filed in PubChem.
The entries come from a sample that favours hits as a whole.
TbREL1 inh: TbREL1 inhibition, primary screen; P86926; TbREL1 RNA ligation, FRET fluorescence; inhibition, % at 9.66 µM; hit rate 0.49% among 89,000; AID 1117264;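 active = inhibition above the mean inhibition across all screened compounds plus 3 SD, cut at about 11% in these data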;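 also: 0% = plate median of test wells and 100% = NSC42067 control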
Target sequence (P86926 whole entry, looked up): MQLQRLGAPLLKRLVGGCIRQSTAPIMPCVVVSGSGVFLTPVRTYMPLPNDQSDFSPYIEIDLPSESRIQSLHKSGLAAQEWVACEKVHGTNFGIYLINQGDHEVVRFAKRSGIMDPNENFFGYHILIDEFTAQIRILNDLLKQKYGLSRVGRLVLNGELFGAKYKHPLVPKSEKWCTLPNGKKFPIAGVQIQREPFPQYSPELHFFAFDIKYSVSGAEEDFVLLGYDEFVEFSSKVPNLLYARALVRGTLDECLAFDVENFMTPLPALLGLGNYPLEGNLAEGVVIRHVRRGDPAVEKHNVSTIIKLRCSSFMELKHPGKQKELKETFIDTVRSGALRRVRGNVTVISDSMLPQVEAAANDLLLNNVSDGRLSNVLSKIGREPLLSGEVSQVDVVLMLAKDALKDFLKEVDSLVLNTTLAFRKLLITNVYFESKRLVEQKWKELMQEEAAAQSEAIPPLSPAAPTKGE
TbREL1 conf: TbREL1 inhibition, confirmation; shares compounds with TbREL1 inh; TbREL1 RNA ligation, FRET fluorescence; inhibition, % at 9.66 µM; hit rate 37% among 390; AID 1117282;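 active = mean inhibition across replicates above a set limit taken from the earlier primary screen, cut at about 11% in these data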;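 also: 0% = REL1 with substrate and DMSO and 100% = REL1 plus control inhibitor NSC42067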
* marks the source's active call; other numbers are inactive results; . = no result shown.

SMILES	TbREL1 inh	TbREL1 conf
Cc1ccc(OCCOCCN2CCN(C)CC2)c(C(C)(C)C)c1	-1	.
O=C(/C=C(\Nc1cccc(Cl)c1F)c1ccccc1)c1ccccc1	3	.
O=S(=O)(c1cc(C(F)(F)F)ccc1Cl)N1CCN(c2ncnc3ccccc23)CC1	-2	.
Cc1nc(=O)c(-c2ccccc2)c(C)n1-c1ccc(C(=O)O)cc1	-2	.
S=C(Nc1ccccc1Br)OCCN1CCCC12CCC(c1ccccc1)CC2 (centres undefined)	2	.
O=C(c1cc(Cl)ccc1F)N1CCCC(c2nc(-c3cccs3)no2)C1 (centres undefined)	-2	.
CCCn1c(CCC(=O)O)ccc1-c1ccccc1	-8	.
CCCC[C@H]1C2CC(OC(=O)Nc3ccc(C)cc3)C(C2)[C@H]2CCCCN21 (some centres undefined)	-1	.
O=S(=O)(Nc1nc(-c2ccco2)c(-c2ccco2)s1)c1ccc(F)cc1F	31*	-1
Cc1nc(S/C(=C\c2ccc(OCc3ccccc3Cl)cc2)C(=O)O)n[nH]1	0	.
Brc1ccccc1Cn1nnc(-c2ccc(N3CCOCC3)cc2)n1	1	.
COc1ccc(OC)c(S(=O)(=O)Nc2ccc(C(=O)Nc3cc(C)on3)cc2)c1	5	.
CC1(C)CC(NC(=O)c2ccc(-c3ccc([N+](=O)[O-])cc3)o2)CC(C)(C)N1	12*	4
COC(=O)C12CCCN1C1C(=O)N(Cc3ccc(C(N)=O)cc3)CC1C2 (centres undefined)	5	.
C/C(CC(=O)Nc1ccccn1)=N\NC(=O)c1ccccc1O	22*	5
CCOC(=O)[C@]12CCCC=C1N(Cc1ccc(OC)cc1)C(=O)[C@@H]2CC(=O)N1CCN(C(=O)C2CC2)CC1	-4	.
O=S(=O)(c1ccccc1)n1c(CN2CCOCC2)nc2ccccc21	1	.
Cc1ccc(Cn2cc(/C=C/C(=O)O)c(-c3ccccc3)n2)cc1	0	.
O=C1CCCCC1Nc1ccc([N+](=O)[O-])cc1 (centres undefined)	18*	2
C#CCNC(=O)C[C@H]1C[C@@]2(C(=O)OC)C(=C[C@H](C(C)(C)C)O[C@@H]2C)N(Cc2ccc(Cl)cc2Cl)C1=O	8	.
CS(=O)(=O)N1CCN(S(=O)(=O)c2ccccc2[N+](=O)[O-])CC1	2	.
O=C(Nc1ccccn1)c1cc2cc([N+](=O)[O-])ccc2s1	1	.
S=c1[nH]nc(-c2cc(-c3ccccc3)n[nH]2)n1N=Cc1cccc(OCc2ccccc2)c1	-4	.
COC(=O)C1=C(C)N(Cc2ccc(Cl)cc2)C(=S)NC1c1ccccc1 (centres undefined)	1	.
Nn1c(SCC(=O)NC2CCCCC2)nnc1-c1cc(-c2ccccc2)n[nH]1	-2	.
SMILES	TbREL1 inh	TbREL1 conf
Cc1onc(-c2ccccc2)c1C(=O)Nc1ccc(S(=O)(=O)N2CCCCC2)cc1	0	.
C[C@@H]1O[C@@H](Oc2c(-c3cc(O)c(O)c(O)c3)oc3cc(O)cc(O)c3c2=O)[C@H](O)[C@H](O)[C@H]1O	54*	36*
Cc1cccnc1C1=NOC(Cc2ccccc2)C(=O)N1CCOc1ccc(F)cc1 (centres undefined)	2	.
COC1=CC(=O)c2nc(Cl)ccc2C1=O	20*	30*
Cc1ccc(C(=O)N[C@@H](C)CN2C3=NC[C@H](C(C)C)N3C[C@H]2Cc2ccc(O)cc2)cc1Br	8	.
CC(C)C[C@H](NC(C)(C)C(=O)NC1CCCCC1)C(=O)NCCc1c[nH]c2ccccc12	1	.
O=C(O)CN1C(=O)SC(Nc2ccc(Cl)cc2)C1=O (centres undefined)	11*	6
CC(C)C[C@H]1CN=C(Nc2ccccc2)N1CCC1CCCC1	11	.
C[C@H]1[C@@H](OC(=O)NCc2ccccc2Cl)CC[C@@]23CCCN2C(=O)CCC[C@@H]13	4	.
O=C(Nc1c(-c2ccc(C(F)(F)F)cc2)nc2ncccn12)c1ccccc1	6	.
Cc1cc(C)n(CCC(=O)N/N=C/c2ccccc2O)n1	1	.
C=CCn1c(COc2ccccc2)nnc1SCC(=O)c1ccc(-c2ccccc2)cc1	-1	.
COc1ccc(-n2c(COc3ccc(Cl)cc3)nnc2SCC(=O)Nc2ccc(Oc3ccccc3)cc2)cc1	1	.
COc1cc2c(cc1NC(=O)CSc1nnc(-c3cccc(Cl)c3)n1-c1ccccc1)oc1ccccc12	-3	.
CCCCn1cnc2c(oc3ccccc32)c1=O	3	.
O=C(CSc1nc2ccccc2o1)NN=C/C=C\c1ccccc1[N+](=O)[O-]	0	.
NC(=O)c1ccccc1OCc1nc2ccccc2s1	-6	.
CCOc1ccccc1CNCc1ccc(C(=O)O)cc1	1	.
Cc1cc(Cl)c(OCCCNCc2ccccc2)c(Br)c1	12*	11*
O=C(c1sc2cc([N+](=O)[O-])ccc2c1Cl)N1CCCCC1	0	.
Cc1ccc(-n2c(Cc3cccs3)nnc2SCC(=O)Nc2cccc3ccccc23)cc1	-1	.
O=C(N/N=C/c1cccnc1)c1cccc(NC(=O)c2cccc(Br)c2)c1	12*	1
COC(=O)C1=C(C)N(C)C(=NCc2ccccc2C(F)(F)F)NC1c1ccc(C(F)(F)F)cc1 (centres undefined)	12*	10
Cc1ccc(CN2CCCCC(NC(=O)c3ccc(N(C)C)cc3)C2=O)cc1 (centres undefined)	0	.
COC(=O)C1=C(C)N(C)C(=NCc2ccc(C(F)(F)F)cc2)NC1c1ccccc1C(F)(F)F (centres undefined)	10	.
SMILES	TbREL1 inh	TbREL1 conf
Cc1ccc(CN2CCCCC(NC(=O)c3ccc(F)c(F)c3)C2=O)cc1 (centres undefined)	2	.
CN(C)CCCN(C(=O)CCS(=O)(=O)c1ccccc1)c1nc2cc3c(cc2s1)OCO3	10	.
Cc1ccc(OCCN2C(=O)C(=O)c3cc(C)ccc32)cc1	12*	5
Nc1ccc2c(c1)OCCOCCOCCOCCOCCO2	14*	4
CCNC(=S)NNC(=O)CSc1nc2ccccc2c(=O)n1-c1ccc(Cl)cc1	-1	.
COC(=O)C1=C(C)N(Cc2ccccc2C(F)(F)F)C(=NCc2ccc3c(c2)OCO3)NC1c1ccc(C(F)(F)F)cc1 (centres undefined)	14*	21*
O=[N+]([O-])c1ccccc1S(=O)(=O)N1CCN(C2CCCC2)CC1	11*	4
Cc1onc(-c2c(F)cccc2Cl)c1C(=O)Nc1cc(S(=O)(=O)N2CCCCC2)ccc1O	22*	2
O=C(NCCCc1ccccc1)[C@H](Cc1ccccc1)NC1(C(=O)NCCc2c[nH]c3ccccc23)CCOCC1	-5	.
COc1ccccc1CCC(=O)OCC(=O)NC1CC1	34*	5
O=C(Nc1ccc(F)cc1)N1CCCN(c2ccc(C(F)(F)F)cn2)CC1	25*	0
CCOc1cc(CCNC(=O)c2cc(-c3ccccc3)c(N3CCOCC3)s2)ccc1OC	8	.
CCOc1cc(C=NN2CCN(Cc3ccc(C)cc3)CC2)ccc1O	-2	.
COc1ccc(-n2c(SCC(=O)N3CCCCC3C)nnc2-c2ccncc2)cc1 (centres undefined)	-4	.
O=C(N[C@H](C(=O)N1CCC[C@H]1C(=O)NC1CCCC1)c1ccccc1)C1CC1	2	.
COC(=O)C1=C(C)N(C)C(=NCc2ccccc2C(F)(F)F)NC1c1ccc(Cl)cc1 (centres undefined)	13*	7
CCN(CC)CCn1c(=N)n(CC(O)COc2ccccc2)c2ccccc21 (centres undefined)	3	.
OC(c1ccccc1)(c1ccccc1)C1CCN(CCCOc2ccc(Cl)cc2)CC1	9	.
O=C(NC1CC[C@@]23CCCN2C(=O)CCC[C@H]3C1)c1ccccc1 (some centres undefined)	-4	.
CCC[C@H]1[C@@H](NC(=O)c2cccc(N(C)C)c2)CC[C@@]23CCCN2C(=O)CCC[C@@H]13	-8	.
CCOC(=O)[C@]12CCCC=C1N(CCCOC)C(=O)[C@@H]2CC(=O)NCc1cccs1	-3	.
